Laboratory results as given in PubChem BioAssay AID686979 (National Center for Advancing Translational Sciences (NCATS), 2013).
Among all 420,000 compounds or so, about 50,000 (12%) were called active. A call without a number means that no potency is given here. Another 26% or so got no clear call; they are omitted. The call rests on the fitted dose curve; in most records, active means well fitted inhibition curve with a large enough effect; inconclusive means small, poorly fitted or top-dose-only effect; inactive means flat fitted curve, though single readings scatter. This excerpt belongs to a sample that is enriched for actives.
Potency means the concentration at half of the fitted maximal effect.

Experiment: qHTS for Inhibitors of human tyrosyl-DNA phosphodiesterase 1 (TDP1): qHTS in cells in presence of CPT; further: nearly all actives have a fitted effect of over 55% in size
Conditions: chicken DT40 Tdp1-/-;hTDP1 cells + 20 nM CPT, ATP luminescence, 48 h; series mostly up to 46.2 µM
Outline: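 Chicken DT40 Tdp1-/- cells complemented with human TDP1, 400 cells/well, exposed to compounds plus 20 nM camptothecin for at least 48 h at 37 C; viability read as ATP content by CellTiter-Glo luminescence.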
With `CCOC(=O)c1cccc(NC(=O)c2cc(CN3CCCC3)on2)c1` the Potency was “inactive”.
In the case of `Cn1nnnc1SCC(=O)Nc1sccc1C(N)=O`, the Potency is reported as “inactive”.
In the case of `COC(=O)[C@H](Cc1ccccc1)NC(=O)Nc1ccc(OC)cc1`, the Potency is reported as “inactive”.
In the case of `C=CCC[C@@H](Cc1ccc(F)cc1)C(=O)O[C@H](CNC(=O)[C@H](CC=C)CC(=O)N(CCO)Cc1ccccc1)c1ccccc1`, the Potency is reported as 18.4 µM (active).
With `Cc1ccc(NC(=O)CN2CCCCC2)c2c1CC(C)(C)O2` the Potency was “inactive”.
For `Cc1ccc2nc(C)c3c(c2c1)N(c1ccccc1)CC3`, the Potency was 11.6 µM (active).
For `Oc1ccc(Cl)cc1/C=N/c1nc2ccccc2[nH]1`, the Potency was “inactive”.
In the case of `Cc1cccc(-n2c(C)cc(/C=N\NC(=O)c3cccs3)c2C)c1`, the Potency is reported as 18.4 µM (active).
In the case of `COc1ccccc1CNC(=O)CCn1c(=O)sc2ccccc21`, the Potency is reported as “inactive”.
With `COc1ccc(CN2CC[C@H]3C=CC[C@@H](C(=O)N4CCOCC4)[C@H]3C2=O)cc1OC` the Potency was “inactive”.
In the case of `Cc1cc(C)c2c(c1)cc(C)c1nnc(SCC(=O)Nc3cc(C)on3)n12`, the Potency is reported as 8.2 µM (active).
For `CCOc1ccc(CCNC(=O)CN2C(=O)NC3(CCc4ccccc43)C2=O)cc1OCC` (stereo unspecified), the Potency was “inactive”.
For `CC(=O)c1cccc(NC(=S)N2CCCC2)c1`, the Potency was “inactive”.
For `Cc1cc(N=Nc2ccc3ccccc3c2)ccc1O`, the Potency was “inactive”.
For `COc1cc(OC)c(NC(=O)c2cnc(N3CCCC3)nc2C)cc1Cl`, the Potency was “inactive”.
For `CC1(C)Cc2ccccc2-c2[nH]c(=S)[nH]c(=O)c21`, the Potency was “inactive”.
In the case of `CC(=O)c1c(C)oc2ccc(NS(=O)(=O)c3ccccc3)cc12`, the Potency is reported as “inactive”.
With `Cc1ccc(C(C[N+](=O)[O-])c2c(C)cc3ccccn23)cc1` (stereo unspecified) the Potency was 10.3 µM (active).
For `COc1ccccc1C1=CC(=O)C[C@H](c2ccc(F)cc2)C1`, the Potency was “inactive”.
For `O=C1c2ccccc2C(=O)N1CCC(O)C[N+](=O)[O-]` (stereo unspecified), the Potency was “inactive”.
In the case of `O=C(CCNS(=O)(=O)c1ccc(Br)cc1)NCC1CCCO1` (stereo unspecified), the Potency is reported as “inactive”.
With `COc1cccc2sc(NNC(=O)c3nc4ccccc4s3)nc12` the Potency was 5.17 µM (active).
In the case of `O=c1cc(-c2ccccc2)n2c(SCc3ccccc3)nnc2[nH]1`, the Potency is reported as “inactive”.
For `N#CCC(=O)N/N=C/c1ccc(SCC(=O)Nc2ccccc2)o1`, the Potency was “inactive”.
In the case of `Cc1ccc2c(C)c(C(=O)N(C)Cc3ccncn3)oc2c1C`, the Potency is reported as “inactive”.
For `COc1ccc(NC(=O)/C(C#N)=C\c2cc(OC)c(OCc3ccc(C(=O)O)cc3)cc2Br)cc1`, the Potency was “inactive”.
In the case of `COc1ccc(C2c3c(oc4ccccc4c3=O)C(=O)N2Cc2ccc3c(c2)OCO3)cc1` (stereo unspecified), the Potency is reported as “inactive”.
For `CN(C)C(CNC(=O)c1ccc(S(=O)(=O)NCc2ccco2)cc1)c1ccccc1` (stereo unspecified), the Potency was “inactive”.
With `Cn1c(-c2ccco2)nc2cc3ccccc3cc21` the Potency was 11.6 µM (active).
With `CC1CCCCN1CCCNC(=O)Cn1ncc2c([nH]c3ccccc32)c1=O` (stereo unspecified) the Potency was “inactive”.
For `Cc1ccc(SCC(=O)c2sc(-c3ccccc3)nc2C)cc1`, the Potency was “inactive”.
In the case of `CCN1CCN(C(=O)c2cc3cc4ccc(OC)cc4nc3s2)CC1`, the Potency is reported as “inactive”.
For `CCN(CC)CCn1cnc2c1c(=O)[nH]c(=O)n2Cc1ccccc1`, the Potency was “inactive”.
With `Cn1c(N)cc(=O)n(C)c1=S` the Potency was “inactive”.
In the case of `O=C(c1cccs1)n1nc(NCc2ccccc2)nc1NCc1ccccc1`, the Potency is reported as “inactive”.
With `CCn1c2ccccc2c2cc(NC(=O)COC(=O)c3cc(S(=O)(=O)N4CCCCC4)ccc3Cl)ccc21` the Potency was “inactive”.
In the case of `COc1cc(/C=N/NC(=O)CCc2n[nH]c(=O)[nH]c2=O)ccc1O`, the Potency is reported as “inactive”.
With `Cc1c(CNC2CCCCC2)c(C(=O)O)c(C)n1Cc1cccc(Cl)c1` the Potency was “inactive”.
With `CC1=C/C(=N\OS(=O)(=O)c2ccccc2)C=CC1=O` the Potency was 0.631 µM (active).
With `COc1ccc(C(N)c2csc(NC(=O)Nc3cccc(C(F)(F)F)c3)n2)cc1` (stereo unspecified) the Potency was 18.4 µM (active).
For `Cc1ccccc1C(=O)O`, the Potency was “inactive”.
With `CCOc1ccc(N2CC(C(=O)NCc3ccccn3)CC2=O)cc1` (stereo unspecified) the Potency was “inactive”.
With `Nc1ncnc2c1ncn2[C@@H]1O[C@H](CNC(=O)[C@H](N)Cc2cccnc2)[C@@H](O)[C@H]1O` the Potency was “inactive”.
For `O=C(CN(Cc1ccccc1)C(=O)CCC(=O)Nc1ccccn1)NCCc1ccccc1`, the Potency was “inactive”.
In the case of `CCN(CC)S(=O)(=O)c1ccc(NC(=O)c2cnc(C)cn2)cc1`, the Potency is reported as “inactive”.
For `Cc1ccccc1-n1c(SCC(=O)Nc2cccc3ccccc23)nc(O)cc1=O`, the Potency was “inactive”.
With `O=C(COc1ccc(Cl)cc1[N+](=O)[O-])N1CCCCC1` the Potency was “inactive”.
With `Cc1ccc(-c2nnc3c4ccccc4c(C)nn23)cc1NC(=O)c1cccc(Br)c1` the Potency was “inactive”.
With `CCN(C(=O)c1cc([N+](=O)[O-])ccc1NCc1cccnc1)c1ccccc1` the Potency was “inactive”.
For `COc1ccc(CNC(=O)Cn2nnc(-c3ccc(S(C)(=O)=O)cc3)n2)cc1`, the Potency was “inactive”.
For `Oc1ccc2ccccc2c1C=Nc1ccccc1`, the Potency was “inactive”.
For `COc1ccccc1NC(=O)C(C)OC(=O)CC1CCCC1` (stereo unspecified), the Potency was “inactive”.
With `CC(=O)c1ccc(OCCN2CCOCC2)cc1` the Potency was “inactive”.
In the case of `CCCCc1nc2ccccc2c(NC(=O)CN2CCN(C)CC2)c1CCC`, the Potency is reported as “inactive”.
For `CCOC(=O)C1CCN(C(=O)Nc2cccc(OC)c2)CC1`, the Potency was “inactive”.
For `O=c1[nH]c(NCCO)nnc1Cc1ccc(Cl)cc1`, the Potency was “inactive”.
With `O=C(COc1ccccc1Cl)Nc1ccccc1C(=O)NC1CC1` the Potency was 23.1 µM (active).
For `O=c1ccn([C@@H]2O[C@H](CNS(=O)(=O)c3cc4ccccc4s3)[C@@H](O)[C@H]2O)c(=O)[nH]1`, the Potency was “inactive”.
In the case of `CS(=O)(=O)c1ccc(-c2nnn(CC(=O)Nc3ccc4c(c3)OCCO4)n2)cc1`, the Potency is reported as “inactive”.
With `CCCc1nn(C)c2c(=O)[nH]c(-c3cc(S(N)(=O)=O)ccc3OCC)nc12` the Potency was “inactive”.
For `O=C(COC(=O)c1cc(S(=O)(=O)N2CCCCC2)ccc1Cl)NCc1ccco1`, the Potency was “inactive”.
With `CC(C)(C(=O)NO)c1ccccc1` the Potency was “inactive”.
For `Cc1cccnc1NC(=O)c1cccc(S(=O)(=O)N2CCN(c3ccc(F)cc3)CC2)c1`, the Potency was 18.4 µM (active).
For `O=C(Nc1nonc1-c1ccc(Cl)cc1)c1ccco1`, the Potency was “inactive”.
In the case of `COc1ccc(CCNc2cc(N3CCN(C(=O)c4ccccc4OC)CC3)ccc2[N+](=O)[O-])cc1OC`, the Potency is reported as 5.8 µM (active).
With `CCc1cccc(CC)c1NC(=O)COc1ccccc1C(=O)c1cc(C#N)c(=O)n(C2CCCCC2)c1` the Potency was 18.4 µM (active).
With `CCC(=O)OCCNc1nc(-c2ccccc2)nc2ccccc12` the Potency was “inactive”.
In the case of `N=C(N)SCc1cccc2ccccc12`, the Potency is reported as 18.4 µM (active).
For `Cc1cccc(CSc2nnc(C)c(=O)n2N)c1`, the Potency was “inactive”.
For `O=C(c1ccc2c(c1)OCO2)N1CCN(C(=O)c2ccco2)CC1`, the Potency was “inactive”.
With `CC1(c2ccc(Cl)cc2)NC(=O)N(CC(=O)c2ccc3c(c2)OCO3)C1=O` (stereo unspecified) the Potency was “inactive”.
With `CCCCN(C=O)c1c(CC)nc2c(OCCC3CCCCC3)cccn12` the Potency was 16.4 µM (active).
In the case of `Cc1ccc(OCC(=O)OCc2cc(=O)n3nc(C4CC4)sc3n2)cc1`, the Potency is reported as “inactive”.
In the case of `CCOC(=O)C1CCN(c2ncnc3c2c(-c2ccccc2)cn3-c2cccc(C)c2)CC1`, the Potency is reported as 18.4 µM (active).
In the case of `CCC(=O)N1CCc2cc(S(=O)(=O)NC(C(=O)NCCc3ccc(C)cc3)C(C)C)ccc21` (stereo unspecified), the Potency is reported as “inactive”.
With `O=C(CCC(=O)c1ccccc1)NCc1cccc(C(F)(F)F)c1` the Potency was “inactive”.
With `Cc1ccc(CCNC(=O)Cn2c(-c3cccs3)cc3cc(F)ccc32)cc1` the Potency was 18.4 µM (active).
For `O=C(N1CCCC1)C12CC3CC(C1)CC(C(=O)N1CCCC1)(C3)C2`, the Potency was “inactive”.
With `COc1ccc(-c2noc(CN(C)S(=O)(=O)c3ccc(C)cc3)n2)cc1` the Potency was 16.4 µM (active).
With `COc1ccc(CCNC(=O)COC(=O)Cc2ccccc2F)cc1` the Potency was “inactive”.
For `CC(=O)Nc1ccc(-c2csc(NC(=O)Nc3ccccc3)n2)cc1`, the Potency was 3.66 µM (active).
With `COc1ccc(NC(=O)c2ccccc2[N+](=O)[O-])cc1OC` the Potency was “inactive”.
In the case of `Cc1nc(-c2ccc(F)cc2)c(CC(=O)N(C)CC(=O)Nc2c(C)cccc2C)s1`, the Potency is reported as “inactive”.
For `O=S(=O)([N-]c1nc2ccccc2nc1-[n+]1ccc(Cc2ccccc2)cc1)c1ccc(Br)s1`, the Potency was 14.6 µM (active).
For `CCCCCn1c(=O)[nH]c2cc(C(=O)NCCCN3CCCCC3C)ccc2c1=O` (stereo unspecified), the Potency was “inactive”.
With `C=CCN1CCN(c2ccncc2S(=O)(=O)N2CCN(C)CC2)CC1` the Potency was “inactive”.
With `COc1ccccc1CCCNC(=O)C1CCC(=O)N(CCN2CCOCC2)C1` (stereo unspecified) the Potency was “inactive”.
In the case of `Cc1nn(CCOc2ccc(Br)cc2)c(C)c1[N+](=O)[O-]`, the Potency is reported as “inactive”.
In the case of `COc1ccc(C)cc1NC(=S)N1CCOCC1`, the Potency is reported as “inactive”.
With `CN(C)/C=C(/C(=O)c1ccccc1Cl)S(C)(=O)=O` the Potency was “inactive”.
For `CCC1CCc2c(sc(NC(C)=O)c2C#N)C1` (stereo unspecified), the Potency was “inactive”.
For `COc1ccccc1C(=O)OCC(=O)NCCNC(=O)COC(=O)c1ccccc1OC`, the Potency was “inactive”.
For `CCn1c(SCC(=O)NC2CC2)nnc1-c1ccccn1`, the Potency was “inactive”.
With `COc1ccc2oc(=O)c(C(=O)O)cc2c1` the Potency was “inactive”.
With `O=C(OCC(=O)N1CCN(C(=O)c2ccco2)CC1)c1cccc(O)c1` the Potency was “inactive”.
In the case of `COc1ccc(CC(=O)N[C@@H]2c3cc(OC)c(OC)cc3C[C@H]2OCc2ccccc2)cc1`, the Potency is reported as “inactive”.
In the case of `COc1ccc(NC(=O)Cn2c(=O)n(Cc3ccc(C(=O)NCc4ccccc4Cl)cc3)c(=O)c3ccccc32)cc1`, the Potency is reported as “inactive”.
With `C[C@@H]1ON(C)[C@H]2C[C@H]3c4cc(N5CCN(C)CC5)ccc4CCN3C(=O)[C@@H]12` the Potency was “inactive”.
In the case of `O=C(CSc1nnc(-c2c[nH]c3ccccc23)o1)c1ccccc1`, the Potency is reported as “inactive”.
For `CCOC(=O)CC1(NC(=O)c2cc(COc3cncc(Cl)c3)on2)CCCCC1`, the Potency was 23.1 µM (active).
In the case of `CCOc1ccc(OCC)c(Nc2nc3ccccc3n3nnnc23)c1`, the Potency is reported as “inactive”.
